Data reported in paper PMC5540273 (PLoS ONE, 2017).

How the values were obtained:
Conditions in all cases: concentration: 1 μM,replicates: in singlicate; n = 1
PRKD3 = system: PRKD3
PRKG1 = system: PRKG1
PRKG2 = system: PRKG2
PRKR = system: T1, PRKR
T1 construct: gene EIF2AK2

PRKX = system: PRKX
PRP4 = system: PRP4
PYK2 = system: T2, PYK2
T2 construct: gene PTK2B

QSK = system: QSK
RAF1 = system: RAF1
RET = system: RET
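Note: KINOMEscan kinase panel screen.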

Compound | %Inh (PRKD3) [%] | %Inh (PRKG1) [%] | %Inh (PRKG2) [%] | %Inh (PRKR) [%] | %Inh (PRKX) [%] | %Inh (PRP4) [%] | %Inh (PYK2) [%] | %Inh (QSK) [%] | %Inh (RAF1) [%] | %Inh (RET) [%]
CCn1c(-c2nonc2N)nc2c(C#CC(C)(C)O)nc(OCCN)cc21.Cl.Cl [GSK902056] | 37 | 39 | 97 | 0 | 91.6 | 8 | 9 | 23 | 0 | 23
Cl.Cl.Nc1nc(-c2ccc3c(N)n[nH]c3c2)cc(N2CCCC(NC(=O)c3ccccc3)C2)n1 (stereo not drawn) [GSK2286775] | 0 | 0 | 38 | 5 | 83 | 36 | 15 | 0 | 9 | 0
CC(C)Nc1cc(-c2ccc3c(N)n[nH]c3c2)nc(N)n1 [GSK2221681] | 0 | 0 | 42 | 0 | 79 | 7 | 0 | 0 | 0 | 0
Cl.Cl.NC[C@H](Cc1ccc(C(F)(F)F)cc1)NC(=O)c1cc(Br)c(-c2ccnc3[nH]ccc23)s1 [GSK1487252] | 81 | 98.1 | 98.7 | 0 | 96 | 22 | 13 | 14 | 10 | 74
Cc1n[nH]c2ccc(-c3cc(OC[C@@H](N)Cc4ccccc4)cnc3-c3ccoc3)cc12.O=C(O)C(F)(F)F.O=C(O)C(F)(F)F [GSK507358] | 100 | 0 | 0 | 4 | 84 | 27 | 40 | 5 | 0 | 8
Cc1ccc(-n2nc(C(C)(C)C)cc2NC(=O)Nc2ccc(OCCN3CCOCC3)c3ccccc23)cc1 [GW839464] | 16 | 0 | 3 | 8 | 0 | 15 | – | 1 | 26 | 54
Cl.Cl.NC[C@H](CC1CCCCC1)NC(=O)c1cc(Br)c(-c2ccnc3[nH]ccc23)s1 [GSK1581427] | 82 | 99.3 | 98.5 | 0 | 96.2 | 78 | 20 | 5 | 2 | 25
CN(C)CC(O)COc1ccc(Nc2nccc(-c3cnn4nc(N5CCOCC5)ccc34)n2)cc1 (stereo not drawn) [GW767488] | 93.6 | 0 | 50 | 59 | 8 | 2 | 29 | 43 | 6 | 17
CC(C)N1C(=O)Cc2cc(Nc3ncc(C(F)(F)F)c(NCc4cccc(S(C)(=O)=O)c4)n3)ccc21 | 0 | 0 | 8 | 0 | 0 | 25 | 22 | 0 | 0 | 86
Cl.Oc1cc(-c2nc(-c3ccccc3)[nH]c2-c2ccncc2)ccc1Cl [SB-386023] | 0 | 15 | 0 | 0 | 0 | 0 | 6 | 33 | 97.9 | 66
C[C@@H](Oc1cc(-c2cnn(C3CCNCC3)c2)cnc1N)c1c(Cl)ccc(F)c1Cl | 63 | 0 | 3 | 26 | 35 | 0 | 80 | 0 | 0 | –
COc1ccc(C[C@@H](CN)NC(=O)c2cc(Br)c(-c3ccnc4[nH]ccc34)s2)cc1.Cl.Cl [GSK1389063] | 94.4 | 98.7 | 98.9 | 1 | 94.2 | 18 | 47 | 0 | 5 | 98.4
C[C@H]1Oc2cc(cnc2N)-c2c(nn(C)c2C#N)CN(C)C(=O)c2ccc(F)cc21 | 8 | 0 | 10 | 0 | 7 | 0 | 99.6 | 0 | 0 | 22
Cc1cc(C(=O)Nc2ccc(Oc3ccc4nc(NC(=O)C5CC5)cn4n3)cc2)nn1-c1ccccc1 | 0 | 8 | 6 | 18 | 0 | 0 | – | 0 | 75 | 81
O=C(NCCNc1ccnc(NCc2ccc(F)cc2)n1)c1cc2ccccc2s1 [GSK1379944] | 100 | 22 | 0 | 0 | 19 | 18 | 14 | 7 | 11 | 79
Cc1ccc2c(-c3ccncc3)c(-c3ccc(F)cc3)nn2c1.Cl [GW461484] | 50 | 30 | 18 | 0 | 0 | 0 | 0 | 1 | 19 | 14
C[C@@H]1CCN(C(=O)CC#N)C[C@@H]1N(C)c1ncnc2[nH]ccc12 | 14 | 14 | 0 | 0 | 0 | 0 | – | 0 | 0 | –
CCN(CC)CCCCNc1ncc2cc(-c3c(Cl)cccc3Cl)c(NC(=O)NC(C)(C)C)nc2n1 | 25 | 2 | 7 | 0 | 0 | 0 | 4 | 39 | 87 | 96.5
O=C(NCCCN1CCOC1=O)c1cnc(NCc2cc(Cl)ccc2Cl)nc1NC1CCCC1 | 0 | 13 | 21 | 4 | 0 | 1 | 0 | 0 | 7 | 22
Nc1nc(Nc2ccccc2)cc(-c2ccc3c(N)n[nH]c3c2)n1 [GSK2225749] | 0 | 12 | 45 | 3 | 57 | 60 | 0 | 0 | 0 | 6
NC(=O)c1cc(-c2ccccc2)cc2c(C3CCNCC3)c[nH]c12 [GSK301362] | 29 | 5 | 0 | 0 | 36 | 2 | 37 | 13 | 3 | 7
Cc1occc1-c1nc(N)c(OC[C@@H](N)Cc2c[nH]c3ccccc23)cc1-c1cc2c(C)n[nH]c2cn1 [GSK1660450] | 100 | 78 | 96.2 | 0 | 79 | 0 | 0 | 90.4 | 0 | 23
CNC(=O)c1ccccc1Sc1ccc2c(/C=C/c3ccccn3)n[nH]c2c1 | 0 | 0 | 0 | 0 | 9 | 0 | 20 | 0 | 3 | –
C=CC(=O)Nc1cc2c(Nc3ccc(F)c(Cl)c3)ncnc2cc1OCCCN1CCOCC1 [GW781483] | 0 | 0 | 31 | 0 | 0 | 0 | 1 | 1 | 0 | 38
CN(C)CCOc1ccc(-c2cc(-c3c[nH]nc3-c3ccccn3)ccn2)cc1 [GW835314] | 91.5 | 0 | 12 | 0 | 0 | 0 | 0 | 9 | 28 | 36
CCN(CC)CCOc1ccc(Nc2ncc3cc(-c4c(Cl)cccc4Cl)c(=O)n(C)c3n2)cc1 [SB-601273] | 100 | 0 | 9 | 18 | 0 | 31 | 56 | 95.6 | 97 | 100
Cc1cc2cn[nH]c2cc1-c1cccc2c(N)c(C(N)=O)nnc12 | 84 | 0 | 23 | 2 | 20 | 6 | 27 | 15 | 0 | 19
